Results reported in PubChem BioAssay (Tox21).
Records with an inconclusive call do not appear. Activity calls are given as the source filed them. Unless noted, calls follow the shape of the dose curve; as a rule, active = well fitted curve in the direction sought with a large enough effect in the repeat runs; inconclusive = weak or mixed curves; inactive = no such curve, though single readings can be large; an effect the other way counts as inactive or inconclusive.

Legend:
[1] = qHTS assay to identify small molecule antagonists of the glucocorticoid receptor (GR) signaling pathway - cell viability counter screen (AID 720693); also: nearly all actives have a fitted effect of over 55% in size
[2] = qHTS assay for identifying genotoxic compounds that show differential cytotoxicity against isogenic chicken DT40 cell lines with known DNA damage response pathways - Rev3 mutant cell line (AID 743014); also: nearly all actives have a fitted effect of over 55% in size; also: potency is read from the fitted curve at half-maximal effect
[3] = qHTS assay to identify small molecule antagonists of the androgen receptor (AR) signaling pathway - cell viability counter screen (AID 743033; also: nearly all actives have a fitted effect of over 45% in size)
[4] = target: Androgen receptor (Homo sapiens) (UniProt P10275); test: qHTS assay to identify small molecule antagonists of the androgen receptor (AR) signaling pathway (AID 743035; active = well fitted inhibition curve with a large enough effect in the signal ratio in the repeat runs, not every such curve was filed as active; the % refers to the signal ratio)
In short: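 Using qHTS, AR-UAS-bla GripTite HEK293 cells received compound, then R1881, and were cultured 16 h at 37C/5% CO2 before a 2 h room-temperature LiveBLAzer B/G FRET substrate step and fluorescence measurement.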

[5] = target: Androgen receptor (Homo sapiens) (UniProt P10275); test: qHTS assay to identify small molecule agonists of the androgen receptor (AR) signaling pathway (AID 743036; active = well fitted activation curve with a large enough effect in the signal ratio in the repeat runs, with a control signal flat, not every such curve was filed as active; the % refers to the signal ratio)
In short: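 Activation was read as beta-lactamase FRET signal from LiveBLAzer B/G substrate, added for 2 h at room temperature. Before that, GeneBLAzer AR-UAS-bla GripTite (HEK293) cells had 16 h compound exposure at 37C.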

[6] = target: Androgen receptor (Homo sapiens) (UniProt P10275); test: qHTS assay to identify small molecule agonists of the androgen receptor (AR) signaling pathway using the MDA cell line (AID 743040; also: nearly all actives have a fitted effect of over 20% in size)
In short: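 Cells plated, 5 h at 37C/0% CO2; compound or DMSO pinned; 16 h at 37C; ONE-Glo added; luminescence measured after 30 min at room temperature. Reporter line: MDA-kb2 with MMTV-luciferase responsive to AR and GR.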

[7] = qHTS assay to identify small molecule antagonists of the androgen receptor (AR) signaling pathway using the MDA cell line - cell viability counter screen (AID 743041; also: nearly all actives have a fitted effect of over 45% in size)
In short: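 Cells were plated at 3,000 per well and left 5 h. Compounds in DMSO were then pinned in, followed by R1881. After 16 h at 37C, CellTiter-Fluor fluorescence gave viability.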

[8] = target: Androgen receptor (Homo sapiens) (UniProt P10275); test: qHTS assay to identify small molecule antagonists of the androgen receptor (AR) signaling pathway using the MDA cell line (AID 743042; also: nearly all actives have a fitted effect of over 55% in size)
In short: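 Antagonist mode: compounds plus R1881 agonist added to MDA-kb2 AR-luc cells, incubated 16 h at 37C. Luciferase reporter luminescence quantified, with multiplexed CellTiter-Fluor readout for cell viability.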

[9] = qHTS assay to identify small molecule antagonists of the thyroid receptor (TR) signaling pathway - cell viability counter screen (AID 743064); also: nearly all actives have a fitted effect of over 50% in size; also: potency is read from the fitted curve at half-maximal effect
In short: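 In-well cytotoxicity read by CellTiter-Fluor (30 min, 37 C) following 23.5 h exposure of GH3 cells bearing a TRE-luciferase sensor. Compounds were added alongside 1 nM (final) T3 to drive TR transactivation.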

[10] = qHTS assay to identify small molecule antagonists of the thyroid receptor (TR) signaling pathway (AID 743065); also: series mostly up to about 70 µM; nearly all actives have a fitted effect of over 55% in size
In short: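 Antagonism measured as loss of luciferase signal in GH3 cells stably carrying a TRE-luciferase reporter, co-treated with compound and T3 (1 nM final) for 23.5 h at 37 C. Viability was read in the same well by CellTiter-Fluor.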

[11] = test system: thyroid hormone receptor (rat, GH3 cells); test: qHTS assay to identify small molecule agonists of the thyroid receptor (TR) signaling pathway (AID 743066; calls by dose curve)
[12] = target: Estrogen receptor (Homo sapiens) (UniProt P03372); test: qHTS assay to identify small molecule antagonists of the estrogen receptor alpha (ER-alpha) signaling pathway (AID 743069; active = well fitted curve in the direction sought with a large enough effect in the signal ratio in the repeat runs, not every such curve was filed as active; the % refers to the signal ratio)
In short: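 ER-alpha-UAS-bla GripTite HEK293 line; 2% charcoal-stripped FBS overnight; plated, 4 hr 37C/5% CO2; cpd in DMSO + 17beta-estradiol, 18 hr 37C; LiveBLAzer B/G FRET substrate 2 hr RT; fluorescence intensity.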

[13] = qHTS assay to identify small molecule antagonists of the estrogen receptor alpha (ER-alpha) signaling pathway - cell viability counter screen (AID 743074; calls by dose curve;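 also: HEK293 cells carrying ER-alpha-UAS-bla reporter stimulated with 17beta-estradiol; nearly all actives have a fitted effect of over 45% in size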)
[14] = target: Estrogen receptor (Homo sapiens) (UniProt P03372); test: qHTS assay to identify small molecule agonists of the estrogen receptor alpha (ER-alpha) signaling pathway (AID 743075; calls by dose curve;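 also: HEK293 GripTite cells with ER-alpha and UAS-driven beta-lactamase reporter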)
[15] = target: Estrogen receptor (Homo sapiens) (UniProt P03372); test: qHTS assay to identify small molecule agonists of the estrogen receptor alpha (ER-alpha) signaling pathway using the BG1 cell line (AID 743079); also: nearly all actives have a fitted effect of over 20% in size; also: potency is read from the fitted curve at half-maximal effect
[16] = qHTS assay to identify small molecule antagonists of the estrogen receptor alpha (ER-alpha) signaling pathway using the BG1 cell line (AID 743080; calls by dose curve;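 also: BG1 cells stimulated with 17beta-estradiol alongside compound; series mostly up to about 70 µM; nearly all actives have a fitted effect of over 25% in size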)
In short: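 BG1-Luc-4E2 cells (endogenous full-length ER-alpha, stable 4×ERE-luciferase) were starved 5 days in phenol-red-free medium with 10% charcoal-stripped FBS, plated 24 h, then given compound plus 17beta-estradiol for 21.5 h at 37 C; ONE-Glo luminescence read after 30 min.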

[17] = qHTS assay to identify small molecule antagonists of the estrogen receptor alpha (ER-alpha) signaling pathway using the BG1 cell line - cell viability counter screen (AID 743081);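 also: compound given together with 17beta-estradiol as the ER stimulus; series mostly up to about 70 µM; nearly all actives have a fitted effect of over 45% in size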
[18] = target: Aromatase (Homo sapiens) (UniProt P11511); test: qHTS assay to identify aromatase inhibitors (AID 743083); also: nearly all actives have a fitted effect of over 55% in size; also: potency is read from the fitted curve at half-maximal effect
[19] = qHTS assay for identifying genotoxic compounds that show differential cytotoxicity against isogenic chicken DT40 cell lines with known DNA damage response pathways - Rad54/Ku70 mutant cell line (AID 743015); also: nearly all actives have a fitted effect of over 60% in size; also: potency is read from the fitted curve at half-maximal effect
[20] = qHTS assay for identifying genotoxic compounds that show differential cytotoxicity against isogenic chicken DT40 cell lines with known DNA damage response pathways - wild type cell line (AID 743012); also: nearly all actives have a fitted effect of over 60% in size
In short: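 Using parental DT40 (300 cells/well), compounds delivered in DMSO incubate 40 h at 37 C/5% CO2. CellTiter-Glo reagent then stands 30 min at room temperature, and luminescence gives cell viability.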

Measured: Potency

Chain of Aromatase (Homo sapiens) (P11511 whole entry, looked up): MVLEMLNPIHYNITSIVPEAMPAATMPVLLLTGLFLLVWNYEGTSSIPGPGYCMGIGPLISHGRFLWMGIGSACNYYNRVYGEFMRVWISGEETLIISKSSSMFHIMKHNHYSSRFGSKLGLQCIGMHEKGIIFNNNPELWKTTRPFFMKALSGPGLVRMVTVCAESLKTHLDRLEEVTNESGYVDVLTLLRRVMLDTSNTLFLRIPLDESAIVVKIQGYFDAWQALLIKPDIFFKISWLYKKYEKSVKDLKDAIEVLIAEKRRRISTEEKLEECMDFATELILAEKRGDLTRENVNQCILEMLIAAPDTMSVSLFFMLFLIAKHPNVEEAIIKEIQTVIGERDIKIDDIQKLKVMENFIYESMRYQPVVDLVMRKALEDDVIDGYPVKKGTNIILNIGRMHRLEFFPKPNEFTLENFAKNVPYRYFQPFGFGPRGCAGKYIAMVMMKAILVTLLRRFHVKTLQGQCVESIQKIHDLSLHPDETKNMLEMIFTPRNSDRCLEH
Chain of Estrogen receptor (Homo sapiens) (P03372 whole entry, looked up): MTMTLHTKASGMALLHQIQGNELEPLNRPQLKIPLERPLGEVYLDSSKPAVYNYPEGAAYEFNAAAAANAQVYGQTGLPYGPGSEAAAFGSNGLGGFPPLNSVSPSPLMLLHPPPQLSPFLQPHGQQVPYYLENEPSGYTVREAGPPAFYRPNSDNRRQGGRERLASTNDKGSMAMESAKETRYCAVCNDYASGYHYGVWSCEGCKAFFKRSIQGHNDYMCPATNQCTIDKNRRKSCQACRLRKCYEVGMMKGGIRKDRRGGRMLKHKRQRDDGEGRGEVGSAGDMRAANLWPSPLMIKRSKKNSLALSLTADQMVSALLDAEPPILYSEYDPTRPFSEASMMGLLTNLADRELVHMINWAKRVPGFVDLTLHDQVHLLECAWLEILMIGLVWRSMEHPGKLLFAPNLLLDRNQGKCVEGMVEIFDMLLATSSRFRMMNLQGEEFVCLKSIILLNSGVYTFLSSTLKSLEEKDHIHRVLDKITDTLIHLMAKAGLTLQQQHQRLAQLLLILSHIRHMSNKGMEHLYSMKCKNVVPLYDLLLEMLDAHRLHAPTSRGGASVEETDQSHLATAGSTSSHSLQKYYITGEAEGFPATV
Chain of Androgen receptor (Homo sapiens) (P10275 whole entry, looked up): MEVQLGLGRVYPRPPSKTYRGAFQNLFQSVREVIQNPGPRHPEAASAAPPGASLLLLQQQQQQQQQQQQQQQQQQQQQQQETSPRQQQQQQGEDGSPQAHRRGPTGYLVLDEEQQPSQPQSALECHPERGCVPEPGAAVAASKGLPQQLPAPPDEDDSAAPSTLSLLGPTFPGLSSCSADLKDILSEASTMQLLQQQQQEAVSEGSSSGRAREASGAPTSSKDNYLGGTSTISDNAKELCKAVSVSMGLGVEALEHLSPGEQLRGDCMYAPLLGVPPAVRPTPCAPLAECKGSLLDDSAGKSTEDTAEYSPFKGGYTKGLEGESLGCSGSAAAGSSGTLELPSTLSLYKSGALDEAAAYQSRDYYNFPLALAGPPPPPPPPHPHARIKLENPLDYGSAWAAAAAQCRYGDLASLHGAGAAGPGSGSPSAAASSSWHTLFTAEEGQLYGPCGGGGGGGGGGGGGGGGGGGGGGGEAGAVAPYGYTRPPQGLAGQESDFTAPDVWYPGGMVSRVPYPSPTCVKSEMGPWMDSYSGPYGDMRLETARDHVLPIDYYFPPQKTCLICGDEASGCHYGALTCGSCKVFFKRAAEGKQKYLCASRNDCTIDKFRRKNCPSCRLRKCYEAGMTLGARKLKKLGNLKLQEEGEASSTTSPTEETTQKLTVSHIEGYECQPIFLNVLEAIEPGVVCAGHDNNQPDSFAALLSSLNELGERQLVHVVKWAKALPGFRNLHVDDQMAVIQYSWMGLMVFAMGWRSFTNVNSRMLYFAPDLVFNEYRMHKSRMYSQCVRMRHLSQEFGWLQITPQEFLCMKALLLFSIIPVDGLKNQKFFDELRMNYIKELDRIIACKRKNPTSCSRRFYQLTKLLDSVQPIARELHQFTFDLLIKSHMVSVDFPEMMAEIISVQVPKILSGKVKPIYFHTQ

Cc1ccc2cccnc2c1
not listed: [19] | [20]
inactive: all other assays above

NNC(=O)CCCCC(=O)NN
not listed: [4] | [5] | [6] | [8] | [9] | [17] | [20]
inactive: all other assays above

N=C(N)N1CCc2ccccc2C1
not listed: [4] | [5] | [6] | [8] | [12] | [14] | [15] | [20]
inactive: all other assays above

COc1ccc(Cl)cc1C
inactive: [1] | [2] | [19] | [3] | [7] | [9] | [10] | [11] | [13] | [17] | [18]

CC(=O)OCC(=O)[C@@]1(O)CC[C@H]2[C@@H]3CCC4=CC(=O)C=C[C@]4(C)[C@H]3[C@@H](O)C[C@@]21C
inactive: [1] | [2] | [3] | [7] | [13] | [17] | [18]
active: [15] 11.9 µM

C/C=C(\C)C=O
not listed: [4] | [5] | [6] | [8] | [12] | [20]
inactive: all other assays above

CCCCC(CC)COC(=O)CC#N (stereo unspecified)
inactive: [1] | [2] | [19] | [3] | [7] | [9] | [14] | [15] | [17] | [18]

CC(C)OCCO
inactive: [1] | [2] | [19] | [7] | [9] | [10] | [11] | [13] | [17] | [18]

Cc1ccc(O)c(C(=O)c2ccccc2)c1
active: [18] 55 µM
not listed: [3] | [8] | [9] | [12] | [14] | [15] | [16] | [20]
inactive: all other assays above

Cc1cc(C)c(C)c(C)c1
not listed: [4] | [5] | [6] | [8] | [9] | [20]
inactive: all other assays above

COc1cnc(NS(=O)(=O)c2ccc(N)cc2)nc1
not listed: [4] | [5] | [6] | [8] | [12] | [16] | [19] | [20]
inactive: all other assays above

CC(CN1CC(=O)NC(=O)C1)N1CC(=O)NC(=O)C1 (stereo unspecified)
active: [19] 0.596 µM
not listed: [2] | [4] | [6] | [16] | [20]
inactive: all other assays above

CN(C)c1ccncc1
not listed: [2] | [4] | [5] | [6] | [8] | [16] | [19] | [20]
inactive: all other assays above

O=C(O)CCC(=O)Nc1ccc(S(=O)(=O)Nc2nccs2)cc1
inactive: [1] | [19] | [3] | [7] | [9] | [10] | [11] | [13] | [17] | [18]

CCOCCOCCOC(C)=O
inactive: [2] | [19] | [3] | [7] | [9] | [10] | [11] | [13] | [17] | [18]

C=C(C)C(=O)OCCOC1CC2CC1C1C=CCC21 (stereo unspecified)
inactive: [1] | [3] | [7] | [9] | [10] | [11] | [13] | [17] | [18]

CCCCCCC(=O)c1ccccc1
inactive: [1] | [3] | [7] | [10] | [11] | [13] | [17] | [18]

Cc1cccc(N)n1
not listed: [2] | [4] | [5] | [6] | [8] | [16] | [19] | [20]
inactive: all other assays above

O=C(OOC(=O)c1ccccc1)c1ccccc1
not listed: [2] | [4] | [5] | [6] | [8] | [16] | [20]
inactive: all other assays above

CC(C)C[P+](C)(CC(C)C)CC(C)C
not listed: [1] | [2] | [4] | [5] | [6] | [8]
inactive: all other assays above

CCCCCCC(O)CO (stereo unspecified)
not listed: [2] | [4] | [5] | [6] | [8] | [9] | [11] | [20]
inactive: all other assays above

C=CC(=O)OCC[N+](C)(C)C
not listed: [2] | [4] | [5] | [6] | [8] | [13] | [20]
inactive: all other assays above

CNC(C)=O
not listed: [2] | [4] | [5] | [6] | [8] | [16] | [20]
inactive: all other assays above

CC1=C(O)C(=O)CO1
not listed: [2] | [4] | [5] | [6] | [8] | [12] | [20]
inactive: all other assays above

CCO/C=C1\N=C(c2ccccc2)OC1=O
active: [19] 48.4 µM | [9] 68.3 µM
inactive: [1] | [3] | [7] | [11] | [13] | [17] | [18]

CCCCN=C(N)N=C(N)N
inactive: [1] | [3] | [7] | [10] | [11] | [12] | [13] | [14] | [15] | [17] | [18]

O=Cc1ccc(C(=O)O)cc1
not listed: [2] | [4] | [5] | [6] | [8] | [12] | [16] | [20]
inactive: all other assays above

CCO[Si](CC(C)C)(OCC)OCC
active: [2] 24.3 µM
not listed: [1] | [3] | [4] | [5] | [6] | [8] | [19]
inactive: all other assays above

O=S(=O)(O)c1cc(I)c(O)c2ncccc12
inactive: [1] | [3] | [7] | [10] | [11] | [13] | [17] | [18]

CC12CCCC=C1C(=O)OC2=O (stereo unspecified)
not listed: [2] | [9] | [12] | [14] | [15] | [16] | [19] | [20]
inactive: all other assays above

C=CC(=O)OCCOCCOCC
inactive: [2] | [19] | [3] | [7] | [9] | [10] | [11] | [13] | [17] | [18]

COC(=O)/C=C(\C)CCC=C(C)C
not listed: [2] | [4] | [5] | [6] | [8] | [12] | [19] | [20]
inactive: all other assays above

CCCC(=O)OC
not listed: [2] | [4] | [5] | [6] | [8] | [20]
inactive: all other assays above

CC(C)OC(=O)C(C(=O)OC(C)C)=C1SC=CS1
inactive: [1] | [3] | [5] | [6] | [7] | [8] | [10] | [11] | [13] | [17] | [18]

C[n+]1ccccc1/C=N/O
not listed: [2] | [3] | [4] | [5] | [6] | [8] | [9] | [20]
inactive: all other assays above

CCCCCC(=O)CC
inactive: [1] | [19] | [3] | [7] | [9] | [10] | [11] | [13] | [17] | [18]

CCOC(=O)COc1ccc2c(C)c(CCN(CC)CC)c(=O)oc2c1Cl
inactive: [1] | [3] | [11] | [13] | [14] | [15] | [17] | [18]

COCCCOc1cc(C[C@@H](C[C@H](N)[C@@H](O)C[C@H](C(=O)NCC(C)(C)C(N)=O)C(C)C)C(C)C)ccc1OC
not listed: [2] | [4] | [5] | [6] | [8] | [13] | [20]
inactive: all other assays above

CC(C)CC(O)Cc1ccccc1 (stereo unspecified)
not listed: [2] | [15] | [19] | [20]
inactive: all other assays above

CCCC(=O)C(CC)Sc1ccoc1C (stereo unspecified)
not listed: [2] | [9] | [12] | [19] | [20]
inactive: all other assays above

CCC(C)c1nccnc1OC (stereo unspecified)
not listed: [2] | [4] | [5] | [6] | [8] | [12] | [19] | [20]
inactive: all other assays above

COC(=O)C(c1ccccc1Cl)N1CCc2sccc2C1 (stereo unspecified)
inactive: [1] | [3] | [7] | [9] | [11] | [13] | [16] | [17] | [18]

CC(=O)OC/C=C(/C)CCC=C(C)C
not listed: [2] | [4] | [5] | [6] | [8] | [16] | [19] | [20]
inactive: all other assays above

CCCCCCCCCCCCCCBr
not listed: [2] | [4] | [5] | [6] | [8] | [20]
inactive: all other assays above
